Source: PubChem
Hits are enriched below; roughly 4% of the tested compounds scored in any of these assays.
Beta apoptosis – inhibitors of cytokine-induced beta cell apoptosis, primary screen, luminescence; AID 435005, 2010; protection from apoptosis, % (no concentration beside the values); INS-1E cytokine-induced death, ATP luminescence, 48 h; percent of positive-control rescue, neutral wells zero; 0.8% of 300,000 active;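 active = Every replicate reaches about 75%, or at least half do and their mean reaches it too, limit read from the data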;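 note: 0% = cytokine-treated negative control wells and 100% = positive control rescue; higher means more ATP so stronger rescue from cytokine killing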
PAX8 reporter – inhibitors of PAX8-driven TPO luciferase reporter, primary screen, RMG-I cells, single concentration; SteadyGlo, 24 h; AID 652154, 2013; inhibition, % at 12.6 µM; 1.2% of 360,000 active;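 active = mean replicate inhibition at least 60% with every replicate also reaching 60%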;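 note: luciferase light reporting Pax8 driven TPO promoter activity; plate controls were median of neutral control wells for no effect and mitoxantrone controls for full effect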
Gli-Sufu block – Gli-Sufu pathway antagonists, primary screen, luciferase luminescence, Sufu-KO-LIGHT cells, uHTS | 0.74% of 340,000 active | Sufu-KO-LIGHT fibroblasts, Gli luciferase reporter luminescence | inhibition, % at 5 µM;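 active = inhibition above about 55%, limit read from the data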;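 note: 0% = DMSO-treated cells and 100% = wells with medium but no cells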
Shn3 inh set2 – reduction of Shn3 3'UTR firefly luciferase signal, primary screen, Schnurri-3 inhibitor project, cell-based, Clone20 osteoblasts, set 2 | Clone20 osteoblast Shn3 3'UTR firefly luciferase, 24 h | inhibition, % at 12.5 µM | 0.52% of 360,000 active;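 active = mean inhibition of at least 75% with every replicate also reaching 75%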;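 note: 0% = median of neutral control wells and 100% = pilot-screen positive control compound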
CSC inhib – cancer stem cell viability inhibitors, primary screen, luminescence | cancer stem cell-like cells viability | inhibition, % at 7.5 µM | 1.1% of 300,000 active; in the data active = inhibition above about 75%; tested in HMLE shEcad cells
Mdm2-MdmX inh – inhibitors of human Mdm2-MdmX association, primary screen, cell-based, luminescence, split luciferase, SaOS-2, uHTS; Protein Mdm4 (Homo sapiens) + E3 ubiquitin-protein ligase Mdm2 (Homo sapiens), …; SaOS-2 split-luciferase Mdm2/MdmX complementation; inhibition, % at 8 µM; 3% of 330,000 active; AID 485346, 2010;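 active = inhibition of at least 50% at 8 µM in the primary screen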
Target sequence (O15151 whole entry, looked up): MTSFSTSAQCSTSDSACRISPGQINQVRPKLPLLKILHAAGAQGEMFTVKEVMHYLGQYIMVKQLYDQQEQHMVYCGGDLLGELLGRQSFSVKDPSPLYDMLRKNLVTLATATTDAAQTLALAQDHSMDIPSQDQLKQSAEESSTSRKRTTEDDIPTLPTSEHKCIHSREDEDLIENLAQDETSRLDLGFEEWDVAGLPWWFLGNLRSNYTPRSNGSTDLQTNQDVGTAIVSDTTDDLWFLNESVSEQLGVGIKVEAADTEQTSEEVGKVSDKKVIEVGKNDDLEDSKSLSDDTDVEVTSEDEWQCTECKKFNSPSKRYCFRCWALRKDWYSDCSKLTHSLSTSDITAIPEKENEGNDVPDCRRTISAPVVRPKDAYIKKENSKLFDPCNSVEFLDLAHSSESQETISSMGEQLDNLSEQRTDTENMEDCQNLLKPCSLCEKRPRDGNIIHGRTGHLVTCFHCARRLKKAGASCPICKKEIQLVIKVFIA
Target sequence (Q00987 whole entry, looked up): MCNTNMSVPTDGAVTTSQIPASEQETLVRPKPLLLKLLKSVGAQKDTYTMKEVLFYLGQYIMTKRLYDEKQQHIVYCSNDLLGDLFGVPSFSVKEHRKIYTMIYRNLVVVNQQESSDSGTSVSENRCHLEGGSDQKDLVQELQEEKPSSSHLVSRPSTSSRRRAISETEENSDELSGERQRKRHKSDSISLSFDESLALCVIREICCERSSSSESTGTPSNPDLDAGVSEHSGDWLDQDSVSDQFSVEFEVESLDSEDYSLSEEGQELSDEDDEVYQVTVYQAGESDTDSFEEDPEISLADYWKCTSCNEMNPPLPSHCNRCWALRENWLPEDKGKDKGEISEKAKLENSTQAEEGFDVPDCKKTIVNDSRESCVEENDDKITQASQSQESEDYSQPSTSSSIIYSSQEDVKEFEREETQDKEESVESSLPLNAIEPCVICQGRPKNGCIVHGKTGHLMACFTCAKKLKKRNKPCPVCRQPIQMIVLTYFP
Mdm2 MdmX conf – Mdm2-MdmX complex disruptors, retested hits, confirmation, luminescence, single concentration | shares compounds with Mdm2-MdmX inh | Mdm2-MdmX binding, luminescent assay | inhibition, % at 8 µM | 55% of 10,000 active | AID 489028, 2010; in the data active = inhibition above about 40%
Full FLuc ctr – full-length luciferase signal inhibition, confirmation, counter-screen for Mdm2/MdmX interaction inhibitor project, cell-based, single concentration, SaOS-2; shares compounds with Mdm2-MdmX inh; SaOS-2 full-length luciferase counterscreen, luminescence; inhibition, % at 8 µM; 77% of 6,200 active;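 active = mean inhibition at 8 µM reaching about 37%, which flags the compound as non-specific, limit read from the data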;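 note: p53-null SaOS-2 cells with luciferase driven by a doxycycline-inducible promoter; compound on cells about two nights before reading with doxycycline added after day one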
Active calls of the source: *.

What do the screens show for `O=C(Nc1nc2ccccc2[nH]1)c1cccc([N+](=O)[O-])c1`?
Beta apoptosis: 13; PAX8 reporter: -121; Gli-Sufu block: -15; Shn3 inh set2: -71; CSC inhib: -2; Mdm2-MdmX inh: -53

How did COCCn1c(C)cc(C(=O)CSc2nnnn2C2CCCC2)c1C do in these assays?
Beta apoptosis: 0; PAX8 reporter: 39; Gli-Sufu block: 16; Shn3 inh set2: 34; CSC inhib: -14; Mdm2-MdmX inh: 72*; Mdm2 MdmX conf: 80*; Full FLuc ctr: 79*

What do the screens show for `CCC(=O)NC(c1ccc(Cl)cc1Cl)c1ccc2cccnc2c1O` (stereo unspecified)?
Beta apoptosis: 104*; PAX8 reporter: 66*; Gli-Sufu block: 89*; Shn3 inh set2: inconclusive; CSC inhib: 104*; Mdm2-MdmX inh: 78*; Mdm2 MdmX conf: 87*; Full FLuc ctr: 20

How did COc1cccc(-c2sc3ccccc3c2-c2ccc(OCCN3CCCCC3)cc2)c1 do in these assays?
Beta apoptosis: 28; Gli-Sufu block: 13; Shn3 inh set2: 10; CSC inhib: 104*; Mdm2-MdmX inh: 95*; Mdm2 MdmX conf: 28

What do the screens show for `C[C@@H]1CN([C@H](C)CO)C(=O)c2cccc(NC(=O)C3CCOCC3)c2O[C@H]1CN(C)Cc1ccccc1`?
PAX8 reporter: 11

How did S=C1NC2=C(CCCC2=C2SCCS2)C(c2ccccc2)N1 (stereo unspecified) do in these assays?
Beta apoptosis: -21; PAX8 reporter: -11; Gli-Sufu block: -8; Shn3 inh set2: -130; CSC inhib: 42; Mdm2-MdmX inh: 65*; Mdm2 MdmX conf: 23

Results for CCS(=O)(=O)Nc1ccc2c(c1)C(=O)N(C)[C@H]1CC[C@@H](CC(=O)NCc3ccc(OC)cc3)O[C@H]1CO2 ?
PAX8 reporter: 2

How did C[C@@H]1CN([C@@H](C)CO)C(=O)c2cccc(NC(=O)C3CCCCC3)c2O[C@@H]1CN(C)C(=O)Nc1ccc2c(c1)OCO2 do in these assays?
PAX8 reporter: -3

Results for CCOc1cc(N2CCOCC2)c(OCC)cc1NC(=O)COC(=O)c1cc2ccccc2cc1O ?
Beta apoptosis: -1; PAX8 reporter: 3; Gli-Sufu block: -7; Shn3 inh set2: -9; CSC inhib: -5; Mdm2-MdmX inh: 25

Results for CC(Nc1nc(-c2ccc(Cl)cc2)cs1)c1nc2cc(Cl)c(N3CCCCC3)cc2n1CCOCCO (stereo unspecified) ?
Beta apoptosis: 3; PAX8 reporter: 25; Gli-Sufu block: 26; Shn3 inh set2: 27; CSC inhib: inconclusive; Mdm2-MdmX inh: 51*; Mdm2 MdmX conf: 2

What do the screens show for `COc1ccc2nc(SCC(=O)Nc3ccc(S(=O)(=O)N4CCCC4)cc3)c(C#N)cc2c1`?
Beta apoptosis: 16; Gli-Sufu block: 2; Shn3 inh set2: 12; CSC inhib: 8; Mdm2-MdmX inh: 13

Results for CCCNC(=O)C[C@H]1CC[C@H]2[C@@H](COc3ccc(NC(=O)C4CCOCC4)cc3C(=O)N2C)O1 ?
PAX8 reporter: -22

How did C/C(=N\OC(=O)Nc1ccc(Cl)cc1)c1ccc(F)c(F)c1 do in these assays?
Beta apoptosis: -5; PAX8 reporter: -7; Gli-Sufu block: -5; Shn3 inh set2: -2; CSC inhib: 11; Mdm2-MdmX inh: 15

Results for O=C(C[C@@H]1CC[C@@H]2[C@H](COC[C@@H](O)CN2Cc2ccc(Oc3ccccc3)cc2)O1)N1CCCCC1 ?
PAX8 reporter: 1

Results for C[C@@H]1CCCCO[C@@H](CN(C)C(=O)Cc2ccccc2)[C@H](C)CN([C@H](C)CO)C(=O)c2cc(NC(=O)CCC(F)(F)F)ccc2O1 ?
PAX8 reporter: 0

What do the screens show for `O=C(Nc1ccc(N2CCOCC2)c(Cl)c1)c1c(F)c(F)c(F)c(F)c1F`?
Beta apoptosis: -4; Gli-Sufu block: -10; Shn3 inh set2: 18; CSC inhib: 15; Mdm2-MdmX inh: 57*; Mdm2 MdmX conf: 46*; Full FLuc ctr: 45*

What do the screens show for `C[C@H]1CN([C@@H](C)CO)C(=O)c2cc(NC(=O)c3ccncc3)ccc2O[C@@H]1CN(C)Cc1ccccc1`?
PAX8 reporter: 5

Results for Cn1c(N)c(C(=O)COC(=O)c2cc(-c3ccccc3)nc3ccccc23)c(=O)n(C)c1=O ?
Beta apoptosis: 27; CSC inhib: -7; Mdm2-MdmX inh: 66*; Mdm2 MdmX conf: 29; Full FLuc ctr: 60*

How did O=C(/C=C/c1ccc([N+](=O)[O-])cc1)c1ccco1 do in these assays?
PAX8 reporter: -15; Gli-Sufu block: 6; Shn3 inh set2: 11; CSC inhib: 0; Mdm2-MdmX inh: 10

How did O=C(Nc1cccc(Cl)c1)Nc1nnc(CSCCOc2ccc(Cl)cc2)s1 do in these assays?
Beta apoptosis: 139*; PAX8 reporter: 107*; Gli-Sufu block: 22; Shn3 inh set2: 67; CSC inhib: 31; Mdm2-MdmX inh: 99*; Mdm2 MdmX conf: 90*; Full FLuc ctr: 23

Results for CC(=O)c1cccc(Nc2c3c(nc4ccccc24)CCC3)c1 ?
Beta apoptosis: 26; PAX8 reporter: 21; Gli-Sufu block: 9; Shn3 inh set2: -1; CSC inhib: 61; Mdm2-MdmX inh: 55*; Mdm2 MdmX conf: 70*; Full FLuc ctr: 72*

What do the screens show for `Cc1ccc(-c2[nH]c3ccccc3c2C(C[N+](=O)[O-])c2ccco2)cc1` (stereo unspecified)?
Beta apoptosis: 26; Gli-Sufu block: 11; Shn3 inh set2: 7; Mdm2-MdmX inh: 63*; Mdm2 MdmX conf: 23

What do the screens show for `Cc1ccc(C(=O)CSc2nnc(-c3ccc4[nH]c(C)c(C)c4c3)o2)cc1C`?
Beta apoptosis: 4; Gli-Sufu block: -1; Shn3 inh set2: -15; CSC inhib: 5; Mdm2-MdmX inh: 51*; Mdm2 MdmX conf: 9

How did CCCCCCCNC(=O)C1(CC2CC(c3ccc(Cl)cc3)=NO2)CCNCC1 (stereo unspecified) do in these assays?
PAX8 reporter: 22; Gli-Sufu block: 22; Shn3 inh set2: 2; CSC inhib: 15; Mdm2-MdmX inh: 100*; Mdm2 MdmX conf: 69*; Full FLuc ctr: 25
